HT1080-NT tox = kills 2HG-producing HT-1080-NT fibrosarcoma cells | HT-1080-NT fibrosarcoma viability, CellTiter-Glo ATP luminescence, 48 h | Potency, µM (series often up to 46.1 µM), most hits filed as cytotoxic | 360,000 tested, 1.6% active | AID 686970;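 also: NT is the 2HG producing partner of a matched IDH1 knockdown line; nearly all actives have a fitted effect of over 55% in size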
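Read-out is CellTiter-Glo luminescence after 10 minutes at room temperature, following 48 hours' compound treatment of HT-1080-NT cells (750 cells/well, RPMI, 5% FBS, 37 degrees C).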
HT1080 IDH1KD tx = toxicity to HT-1080 IDH1 knockdown cells (counter line); HT-1080 IDH1 knockdown viability, ATP luminescence, 48 h; 360,000 tested, 2% active; Potency, µM (top dose mostly 46.1 µM), usual class: cytotoxic
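IDH1KD HT-1080 cells, 750/well, RPMI + 5% FBS; compound pinned after 2 h settling; 48 h, 37 °C; CellTiter-Glo luminescence; % activity normalised to DMSO and no-cell wells; curves fitted, classed by r2 and efficacy.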
TDP1 cell noCPT = qHTS for Inhibitors of human tyrosyl-DNA phosphodiesterase 1 (TDP1): qHTS in cells in absence of CPT | Potency, µM (doses to about 46.2 µM), usual class: inhibitors | DT40 Tdp1-/- hTDP1 cells, no CPT, ATP luminescence, 48 h | 420,000 tested, 15% active; also: nearly all actives have a fitted effect of over 55% in size
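Cells were dispensed at 400 per well, compounds added by pin tool, plates incubated ≥48 hr at 37 °C, then CellTiter-Glo added for 30 min at room temperature before luminescence reading. Line: DT40 Tdp1-/- complemented with hTDP1; camptothecin omitted.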
TDP1 cell CPT = growth inhibition of DT40 Tdp1-/-;hTDP1 cells with camptothecin (screen for TDP1 inhibitors). chicken DT40 Tdp1-/-;hTDP1 cells + 20 nM CPT, ATP luminescence, 48 h. Potency, µM (doses to about 46.2 µM), hits mostly inhibitors. 420,000 tested, 12% active. AID 686979; also: nearly all actives have a fitted effect of over 55% in size
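Cell growth measured by CellTiter-Glo luminescence after a minimum 48 h, 37 C compound exposure with 20 nM CPT in Tdp1-knockout DT40 cells stably expressing hTDP1, seeded 400/well; qHTS titration format.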
IL-1B inflam inh = blocks inflammasome-driven IL-1 beta release; THP-1 LPS/ATP IL-1B secretion, AlphaLISA, 16 h; hits give low values; activity change, % at 57.5 µM; 360,000 tested, 4.7% active; in the data active = activity change below about -50%; inconclusive = mostly about -30% to -49%
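THP-1 cells pretreated 1 hr with compounds (up to 57.5 uM final), then stimulated with LPS (250 ng/mL final) plus ATP (1.25 mM final); secreted IL-1B measured by AlphaLISA after 16 hr, decreased signal indicating inhibition.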
Numbers stand for hits; . = inactive; ? = inconclusive; / = no result given; [ ] = remark or other dose. Rows were chosen to be rich in hits. Some 19% of all compounds tested hit in one or more screens of this group. Unless noted, calls follow the shape of the dose curve; as a rule, active = well fitted curve in the direction sought with a large enough effect; inconclusive = small, poorly fitted or top-dose-only effect, or another doubt; inactive = no such curve, though single readings can be large; an effect the other way counts as inactive or inconclusive.

SMILES	HT1080-NT tox	HT1080 IDH1KD tx	TDP1 cell noCPT	TDP1 cell CPT	IL-1B inflam inh
Cc1c(C(=O)NCCC2CCCN2C)cnn1-c1nccc(-c2ccccc2F)n1 (stereo unspecified)	/	/	.	.[9.04 µM]	/
CCC(=O)C1=C(O)C(c2cccc(Oc3ccccc3)c2)CCC1=O (stereo unspecified)	.	.	9.2µM	20.6µM	.
CN(C)C(=O)N1CCN(C(=O)N2CCOCC2)CC1	.	.	.	.	.
COc1cccc2c(=O)c3c(cnn3C)n(C)c12	.	.	?	.	-54
Cc1ccn2cc(-c3ccc(C)c(NS(=O)(=O)c4ccc(Cl)cc4)c3)nc2c1	/	/	21µM	23µM	/
CCc1ccc(S(=O)(=O)Nc2cccc(-c3ccc(N4CCOCC4)nn3)c2)cc1	/	/	?	8.2µM	/
COc1ccc(-n2c(=S)[nH]c3cc(C(=O)NCc4cccnc4)ccc3c2=O)cc1	.	.	.	.	.
C=CCc1cccc2cc(C(=O)NNC(=O)CC#N)c(=O)oc12	.	.	.	.	.
COc1ccc(-c2csc(C(C)(NC(C)=O)c3ccc(OC)cc3)n2)cc1 (stereo unspecified)	.	.	?	16µM	.
CCOc1ccc(OCCSc2nc3ccccc3c(=O)[nH]2)cc1	.	?	?	?	.
CSc1nc(O)c(N=Nc2ccc(F)cc2F)c(=O)[nH]1	.	.	?	?	.
CC(C)(C)Nc1nc(OCC#N)nc(N2CCCCC2)n1	.	.	?	.	.
Nc1nc(OCc2ccccc2)c2[nH]cnc2n1	.	.	.	.	.
O=C(NCCc1ccc(Cl)cc1)C1CC(=O)N(C2CCCC2)C1 (stereo unspecified)	.	.	.	.	.
CCc1ccc2[nH]c(=O)c(CN(Cc3ccccc3OC)Cc3nnnn3Cc3ccco3)cc2c1	?	?	?	?	-82
COc1ccc(-n2c(=O)c3c(C)c(C)sc3n(CC(=O)NCc3ccc(C)cc3)c2=O)c(OC)c1	/	/	.	.	/
NC1=C(Cl)C(=O)c2ccccc2C1=O	?	?	4.6µM	5.2µM	.
COc1cc(C(=O)Nc2cccc(NC(=O)c3cccs3)c2)cc(OC)c1OC	.	.	21µM	21µM	.
O=C(c1ccco1)N1CCN(Cc2nnc(-c3cccc(Br)c3)o2)CC1	.	.	.	?	.
Cc1cc(C)cc(N2C(N)=NC(N)=NC2c2ccccc2F)c1 (stereo unspecified)	.	?	0.651µM	?	.
O=C1c2ccccc2C(=O)N1c1ccccn1	/	/	.	.	/
O=C(Nc1ccccc1)NN(C(=O)CCl)c1ccccc1	7.31µM	4.61µM	3.26µM	3.26µM	-96.1
Cc1ccc2nc(Nc3ccc(C)c(F)c3)c3nncn3c2c1	/	/	15µM	18µM	/
CCc1ccccc1NC(=S)NCCSc1ccc(Cl)cc1	.	?	?	?	-98
NCC(c1ccccc1Cl)c1c[nH]c2ccccc12 (stereo unspecified)	?	?	13µM	5.2µM	?
COC(=O)c1ccc(NC(=O)C(=O)c2c[nH]c3ccccc23)cc1	.	.	.	.	.
